Test results: PubChem BioAssay (NCI)
Compounds without any hit were thinned out: in the full panel of roughly 83,000, 20% have a hit.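 Percent growth is the endpoint: 0 to 100 indicates growth inhibition (40 means 60% inhibition), 0 means no net growth, and negative values indicate cell death.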 Unmarked numbers belong to inactive results. Active and inactive are the calls of the source. The calls were made as follows: active = growth percent below 10; inactive = the rest.

How the values were obtained:
Assay in all cases: NCI-60 one-dose screen, 48 h (100 = growth as untreated, 0 = no growth, -100 = all killed)
Conditions in all cases: 10 µM unless noted
NCI-H23 lung = tested on: NCI-H23 lung
NCI-H322M lung = tested on: NCI-H322M lung
HOP-62 NSCLC = tested on: HOP-62 NSCLC
NCI-H460 lung = tested on: NCI-H460 lung
HOP-92 NSCLC = tested on: HOP-92 NSCLC
NCI-H522 lung = tested on: NCI-H522 lung
A549/ATCC NSCLC = tested on: A549/ATCC NSCLC
786-0 renal = tested on: 786-0 renal
COLO 205 colon = tested on: COLO 205 colon
DU-145 prostate = tested on: DU-145 prostate
K-562 leukemia = tested on: K-562 leukemia
MALME-3M melanoma = tested on: MALME-3M melanoma
MDA-MB-231 breast = tested on: MDA-MB-231 breast
RXF 393 renal = tested on: RXF 393 renal
SF-268 CNS = tested on: SF-268 CNS
SF-295 CNS = tested on: SF-295 CNS
SF-539 CNS = tested on: SF-539 CNS
UACC-257 melanoma = tested on: UACC-257 melanoma
M14 melanoma = tested on: M14 melanoma
HCT-15 colon = tested on: HCT-15 colon

| Compound | growth (NCI-H23 lung) | growth (NCI-H322M lung) | growth (HOP-62 NSCLC) | growth (NCI-H460 lung) | growth (HOP-92 NSCLC) | growth (NCI-H522 lung) | growth (A549/ATCC NSCLC) | growth (786-0 renal) | growth (COLO 205 colon) | growth (DU-145 prostate) | growth (K-562 leukemia) | growth (MALME-3M melanoma) | growth (MDA-MB-231 breast) | growth (RXF 393 renal) | growth (SF-268 CNS) | growth (SF-295 CNS) | growth (SF-539 CNS) | growth (UACC-257 melanoma) | growth (M14 melanoma) | growth (HCT-15 colon) |
| --- | --- | --- | --- | --- | --- | --- | --- | --- | --- | --- | --- | --- | --- | --- | --- | --- | --- | --- | --- | --- |
| COc1cc2nc(-c3cnc(N(C)C)nc3)nc(NC3CCN(Cc4ccccc4)CC3)c2cc1OC | -33.8% (active) | -85.7% (active) | -70.4% (active) | -71.1% (active) | -76.8% (active) | -64.2% (active) | -66.3% (active) | -71% (active) | -82.5% (active) | -83.9% (active) | -40.4% (active) | -74.4% (active) | -87.7% (active) | -78.6% (active) | -60% (active) | -92% (active) | -92.9% (active) | 24.1% | -80.6% (active) | -85.9% (active) |
| CCC1=C[C@]2(C3CC(=O)N(c4ccccc4)C3=O)CC(C(C)(C)C)C[C@@H]2[C@@H]2C(=O)N(c3ccccc3)C(=O)[C@H]12 (stereo not given in full) | 95.2% | 69.3% | 82.1% | 93.3% | 84.5% | 57.3% | 68.7% | 83.8% | 93.3% | 92% | 83.7% | 91.5% | 81.4% | 87.3% | 78.5% | 93.6% | 95.3% | 57.1% | 83.7% | 87.7% |
| S=C1CCCC(=S)N1 | 101% | 107% | 88% | 106% | 105% | 96.6% | 98.3% | 107% | 115% | 111% | 104% | 106% | 113% | 104% | 99.1% | 104% | 100% | 94.6% | 105% | 101% |
| CC(=S)NC(=O)C(=O)/C=C1/NC(=O)C(=O)S1 | 97.4% | 105% | 100% | 107% | 96.5% | 105% | 111% | 103% | 124% | 111% | 110% | 107% | 103% | 110% | 100% | 101% | 102% | 108% | 106% | 102% |
| C=C(C)CCC(C)N1CCC(N2CCC(C(=O)NCCc3ccccc3)CC2)CC1 (stereo not given) | 62.4% | 81% | 79% | 40.4% | 71% | 43.2% | 43.4% | 70.2% | 25.4% | 62.2% | 17% | 57.3% | 69.7% | 47.5% | 57.8% | 79.5% | 69% | 72.6% | 58% | 39.2% |
| Cc1nc(Nc2ccccn2)sc1C(=O)/C=C/c1ccc(Cl)cc1 | 22.7% | 32.1% | 16.4% | 3.86% (active) | 31.8% | -39.3% (active) | 17.2% | 19.7% | -21.5% (active) | 6.68% (active) | 8.43% (active) | 50.3% | 20.4% | 20.2% | 19.9% | 4.33% (active) | -8.91% (active) | 41.8% | 11.6% | 11.7% |
| C=CCN1C(=O)/C(=c2\sc3n(c2=O)NC2C(N=3)N(CC)C(=O)N2CC)c2ccccc21 (stereo not given) | 43.7% | 57% | 62.7% | 15% | 108% | 25.9% | 42.5% | 57.5% | 11.1% | 26% | 11.3% | 67.6% | 38.4% | 13.7% | 59.7% | 37.3% | -5.16% (active) | 82.4% | 16.5% | 25% |
| O=C(Nc1ccc(N2CCNCC2)cc1)c1[nH]ncc1Nc1cc(C2CC2)ncn1 | 44.3% | 37.6% | 66.4% | 38.9% | 78.1% | 25.2% | 33.2% | 56.7% | 24% | 70.6% | 24.2% | 61.5% | 81.1% | 46.5% | 60% | 76.9% | 46.1% | 75.9% | 45.3% | 35.6% |
| O=C(Nc1ccc(F)cc1F)c1cc(Br)ccc1O | -12.6% (active) | 0.898% (active) | -8.56% (active) | 4.52% (active) | -25.6% (active) | -12.2% (active) | 5.78% (active) | 3.19% (active) | 7.66% (active) | 13.2% | 4.71% (active) | -30.1% (active) | -29.9% (active) | -5.34% (active) | 7.16% (active) | -24.5% (active) | 4.41% (active) | -15% (active) | 7.28% (active) | 9.98% (active) |
| COc1ccc(/C=C2\CCC/C(=C\c3ccc(OC)c(OC)c3)C2=O)cc1OC | 21.6% | 45.4% | 28.5% | -46.5% (active) | 106% | -14% (active) | 13.8% | 0.0865% (active) | 22.6% | -33.9% (active) | 10.6% | 42.3% | 15% | -32.5% (active) | 30.5% | 1.26% (active) | 13.1% | 14% | -2.63% (active) | -8.77% (active) |
| O=C(Nc1ccc(N2CCNCC2)cn1)c1[nH]ncc1Nc1ncnc2sccc12 | 18.4% | 59.1% | 73% | 43.1% | 52.5% | -3.84% (active) | 4.12% (active) | -43.6% (active) | 29% | 41.9% | -60.1% (active) | -67.7% (active) | -35.8% (active) | 46.6% | 40.8% | 97.3% | -28.8% (active) | 69.8% | -61.3% (active) | 69.7% |
| COC(=O)/C(CCC=C(C)C)=C1\[C@@H](OC(C)=O)C[C@@]2(C)[C@H]1CC(=O)[C@H]1[C@@]3(C)CC[C@H](NCc4ccccc4)[C@@H](C)[C@@H]3CC[C@@]12C | 93.4% | 103% | 87.3% | 88.8% | 49.7% | 108% | 81.7% | 65.9% | 60% | 96.5% | 28.8% | 92.5% | 90.5% | 69.4% | 79.6% | 98.2% | 82.9% | 99.7% | 89.7% | 72.1% |
